From the supplement of paper PMC12636033
± gives the standard deviation of the averaged measurements. In all, about 33,000 sequences were measured (“E-score (rank enrichment, -0.5 to 0.5)”: median about -0.0028, highest 2% from about 0.23 on). The entries come from a sample that favours the highest values as a whole.

system: 2Sb-muMax20 (muMax20 with two 1,3-bis(methyl)benzene Cys staples, A13C/A17C and Q88C/A92C, C-terminal Lys); experiment: PBM 8-mer E-score (E-score (rank enrichment, -0.5 to 0.5)); higher = stronger preferential binding
Description: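 Protein binding microarray (universal PBM chip covering all 10-mers in fixed probe flanks) with chemically synthesized human Max(13-93) bHLH-LZ analogs (not full-length Max) bearing noncanonical residues (hArg, Tha, Aib, Nle at 65) and aromatic Cys staples. Read-out per 8-mer (and its reverse complement): E-score (rank-based enrichment, -0.5 to 0.5) and Z-score of median probe intensity.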

| Sequence | PBM 8-mer E-score |
| --- | --- |
| CAAGTTTA | 0.151 ± 0.057 |
| GGCGCGAC | -0.163 ± 0.064 |
| AGACGTAC | -0.0467 ± 0.078 |
| GGCACACA | -0.16 ± 0.044 |
| AGGCATAG | 0.017 ± 0.038 |
| ATCTTAAT | 0.232 ± 0.042 |
| CAGAGAGA | -0.0625 ± 0.011 |
| CATCCTAG | 0.0659 ± 0.037 |
| CAATCTAA | 0.0541 ± 0.078 |
| GCGGGAAA | 0.0716 ± 0.025 |
| ACCGGGTA | -0.1338 ± 0.00064 |
| AACAGTTC | 0.0164 ± 0.036 |
| TACATAAA | 0.242 ± 0.046 |
| CAAGCGCC | -0.226 ± 0.091 |
| CCATATCA | 0.076 ± 0.055 |
| AACGTACA | 0.0315 ± 0.031 |
| TTACTAAA | 0.035 ± 0.037 |
| ATAGTAAT | 0.0828 ± 0.014 |
| ACAGGATA | 0.046 ± 0.059 |
| ACATGTAA | 0.217 ± 0.026 |
| ATGTGATG | 0.108 ± 0.053 |
| ATGTAACA | 0.242 ± 0.031 |

| Sequence | PBM 8-mer E-score |
| --- | --- |
| CATTAGTA | 0.0235 ± 0.027 |
| CCCACTTC | 0.184 ± 0.051 |
| CTATCCTC | -0.015 ± 0.015 |
| CCGTGCAA | -0.0691 ± 0.042 |
| TACATGTA | 0.238 ± 0.06 |
| GTCGTTAA | -0.133 ± 0.028 |
| CCGTATCG | -0.0355 ± 0.019 |
| CTAATTAC | 0.139 ± 0.051 |
| CTAACACA | -0.028 ± 0.069 |
| ATCAGCCG | -0.223 ± 0.0056 |
| AAGATCTA | -0.0269 ± 0.015 |
| AAAACCAC | 0.121 ± 0.013 |
| CGATCAGA | -0.199 ± 0.015 |
| AATGCAAA | 0.247 ± 0.034 |
| TGATGGCA | 0.0723 ± 0.063 |
| AACCCCAC | 0.177 ± 0.082 |
| CTTAGCTA | -0.0391 ± 0.023 |
| ACTCGTAA | 0.213 ± 0.042 |
| ATCACCCC | 0.27 ± 0.0061 |
| ACTATAGT | 0.299 ± 0.039 |
| CTGTATGC | 0.0233 ± 0.062 |
| ATAACTTA | 0.0822 ± 0.028 |

| Sequence | PBM 8-mer E-score |
| --- | --- |
| GACAAGTC | -0.141 ± 0.038 |
| ATATTAAT | 0.302 ± 0.02 |
| AACGTGGA | 0.0893 ± 0.031 |
| ATTGCATG | 0.13 ± 0.006 |
| GATATATA | 0.152 ± 0.015 |
| ATGGATTA | -0.131 ± 0.0052 |
| AACCCACT | 0.059 ± 0.037 |
| CCCACCCC | 0.307 ± 0.058 |
| ATCTGTCG | 0.089 ± 0.014 |
| ATCGGTGG | -0.0489 ± 0.0043 |
| ATTGGCTG | -0.0784 ± 0.03 |
| TTCCCAAA | 0.0153 ± 0.013 |
| CAATACAC | 0.0179 ± 0.049 |
| CAGGAGAA | 0.107 ± 0.037 |
| GTCGAGAC | 0.0609 ± 0.045 |
| ACTACACG | 0.0218 ± 0.034 |
| GCCCCTCC | 0.274 ± 0.099 |
| AGCGGTAA | -0.128 ± 0.0078 |
| ATGACTGC | 0.00213 ± 0.035 |
| AGGGGATA | 0.303 ± 0.046 |
| ATAAATAG | 0.111 ± 0.04 |
| GCTACTAA | 0.082 ± 0.075 |

| Sequence | PBM 8-mer E-score |
| --- | --- |
| CATTAATA | 0.148 ± 0.024 |
| CAATGCTA | 0.00426 ± 0.07 |
| CTGTTTAA | 0.0361 ± 0.028 |
| GCAACACC | 0.0523 ± 0.023 |
| ACGCTGAC | -0.0415 ± 0.018 |
| CGTTATAA | 0.129 ± 0.021 |
| AAGTTAGC | 0.00664 ± 0.0061 |
| AAGATGCT | 0.0039 ± 0.035 |
| AAATAGGG | 0.286 ± 0.0043 |
| GCACGTGA | 0.241 ± 0.026 |
| ATAAGTAT | 0.125 ± 0.033 |
| GCAGCTAC | -0.158 ± 0.016 |
| TATGGGGA | 0.28 ± 0.014 |
| GGGGGAAA | 0.0837 ± 0.028 |
| GTACCCCA | 0.195 ± 0.023 |
| AGTGGGCC | -0.212 ± 0.019 |
| CATGCATC | 0.0655 ± 0.044 |
| TCCCCACA | 0.261 ± 0.055 |
| GTATAAGA | 0.212 ± 0.037 |
| ACCACCCC | 0.165 ± 0.0053 |
